Source: PubChem BioAssay AID1159580 (chemical genetic matrix, 2015)
In all, about 5,500 compounds went through this assay and about 2,000 (36%) were called active. Another 18% or so got no clear call; they are omitted. Cut-off read from the data, not from the text of the source: active = normalized growth mostly below about 0.91 (no sharp cut-off); inconclusive = no clear call, values can overlap the other calls; inactive = mostly above about 0.92. The list shows a part of the results.

Test: chemical genetic growth profiling, strain panel (AID 1159580);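 note: tested at 20 µM; growth read once vehicle control cultures reached saturation at 30 °C; 1 = growth at the plate median or of vehicle wells; lower values mean less growth of the strain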
Conditions: S. cerevisiae deletion strains, growth OD

Measured: normalized growth

CC(=O)O[C@@H]1CC2C(C)(C)[C@H](O)C=C[C@]2(C)C2CC[C@@]3(C)[C@H](c4ccoc4)OC(=O)C4OC43[C@@]21C (stereo not given in full)
inactive: locus YAL021C, strain ccr4, stronger effect = lower value 1.02 | locus YAL026C, strain drs2, stronger effect = lower value 1.03 | locus YAL030W, strain snc1, stronger effect = lower value 1.01 | locus YBL061C, strain skt5, stronger effect = lower value 1.02 | locus YBR009C, strain hhf1, stronger effect = lower value 1.02 | locus YBR023C, strain chs3, stronger effect = lower value 1.03 | locus YBR171W, strain sec66, stronger effect = lower value 1.01 | locus YBR231C, strain swc5, stronger effect = lower value 1.02 | locus YBR279W, strain paf1, stronger effect = lower value 1.02 | locus YCL011C, strain gbp2, stronger effect = lower value 1.02 | locus YCL016C, strain dcc1, stronger effect = lower value 1.02 | locus YCL061C, strain MRC1, stronger effect = lower value 1.01 | locus YCL069W, strain vba3, stronger effect = lower value 1.02 | locus YCR088W, strain abp1, stronger effect = lower value 1.02 | locus YDL005C, strain med2, stronger effect = lower value 1.01 | locus YDL040C, strain nat1, stronger effect = lower value 1.02 | locus YDR001C, strain nth1, stronger effect = lower value 1.01 | locus YDR069C, strain doa4, stronger effect = lower value 1.04 | locus YDR137W, strain rgp1, stronger effect = lower value 1.03 | locus YDR159W, strain sac3, stronger effect = lower value 1.03 | locus YDR195W, strain ref2 1.06 | locus YDR297W, strain sur2, stronger effect = lower value 1.01 | locus YDR334W, strain swr1, stronger effect = lower value 1.02 | locus YDR335W, strain msn5, stronger effect = lower value 1.02 | locus YDR392W, strain spt3, stronger effect = lower value 0.963 | locus YEL003W, strain gim4, stronger effect = lower value 1.02 | locus YEL037C, strain rad23, stronger effect = lower value 1.02 | locus YEL061C, strain CIN8 (second series), stronger effect = lower value 1.01 | locus YER015W, strain faa2, stronger effect = lower value 1.02 | locus YER016W, strain bim1, stronger effect = lower value 1.02 | locus YER111C, strain swi4, stronger effect = lower value 1.02 | locus YER155C, strain BEM2 (second series), stronger effect = lower value 1.03 | locus YFR010W, strain ubp6, stronger effect = lower value 1.03 | locus YGL167C, strain pmr1, stronger effect = lower value 1.02 | locus YGL173C, strain kem1, stronger effect = lower value 1.02 | locus YGL227W, strain vid30, stronger effect = lower value 1.02 | locus YGL240W, strain doc1, stronger effect = lower value 1.02 | locus YGL253W, strain hxk2, stronger effect = lower value 1.01 | locus YHR013C, strain ard1, stronger effect = lower value 1.04 | locus YHR027C, strain rpn1, stronger effect = lower value 1.02 | locus YHR030C, strain SLT2, stronger effect = lower value 0.999 | locus YHR079C, strain IRE1, stronger effect = lower value 0.99 | locus YHR142W, strain chs7, stronger effect = lower value 1.02 | locus YJL092W, strain hpr5, stronger effect = lower value 1.02 | locus YJL095W, strain BCK1 (second series), stronger effect = lower value 1.02 | locus YJL095W, strain BCK1, stronger effect = lower value 1 | locus YJL115W, strain asf1, stronger effect = lower value 1.02 | locus YJL129C, strain trk1, stronger effect = lower value 1.04 | locus YJL154C, strain vps35, stronger effect = lower value 1.01 | locus YJL164C, strain tpk1, stronger effect = lower value 0.998 | locus YJL166W, strain qcr8, stronger effect = lower value 1.01 | locus YJL187C, strain SWE1, stronger effect = lower value 1.01 | locus YJR066W, strain TOR1, stronger effect = lower value 0.963 | locus YKL160W, strain elf1, stronger effect = lower value 1.01 | locus YKR026C, strain gcn3, stronger effect = lower value 0.998 | locus YKR091W, strain srl3, stronger effect = lower value 1.02 | locus YLL001W, strain dnm1, stronger effect = lower value 1.01 | locus YLL026W, stronger effect = lower value 1.02 | locus YLL041C, strain sdh2, stronger effect = lower value 1.01 | locus YLR027C, strain aat2, stronger effect = lower value 1.01 | locus YLR113W, strain HOG1, stronger effect = lower value 0.95 | locus YLR221C, strain rsa3, stronger effect = lower value 1.01 | locus YLR258W, strain gsy2, stronger effect = lower value 1.02 | locus YLR262C, strain YPT6 (second series), stronger effect = lower value 1.02 | locus YLR320W, strain mms22, stronger effect = lower value 1.01 | locus YLR342W, strain FKS1, stronger effect = lower value 1.03 | locus YLR357W, strain rsc2, stronger effect = lower value 1.03 | locus YLR370C, strain arc18, stronger effect = lower value 1.02 | locus YLR384C, strain iki3, stronger effect = lower value 1.02 | locus YML120C, strain ndi1, stronger effect = lower value 1.02 | locus YMR058W, strain fet3, stronger effect = lower value 1.02 | locus YMR125W, strain sto1, stronger effect = lower value 1.03 | locus YMR129W, stronger effect = lower value 1.01 | locus YMR205C, strain PFK2, stronger effect = lower value 1.02 | locus YMR231W, strain pep5, stronger effect = lower value 1.02 | locus YNL071W, strain lat1, stronger effect = lower value 1.02 | locus YNL183C, strain NPR1, stronger effect = lower value 0.955 | locus YNL209W, strain ssb2, stronger effect = lower value 1.02 | locus YNL248C, strain rpa49, stronger effect = lower value 1.01 | locus YNL322C, strain KRE1 (second series), stronger effect = lower value 1.02 | locus YNR049C, strain mso1, stronger effect = lower value 1.02 | locus YOR001W, strain rrp6, stronger effect = lower value 1.01 | locus YOR070C, strain gyp1, stronger effect = lower value 1.02 | locus YOR080W, strain dia2, stronger effect = lower value 1.03 | locus YOR083W, strain WHI5, stronger effect = lower value 1 | locus YOR106W, strain vam3, stronger effect = lower value 1.01 | locus YOR231W, strain MKK1, stronger effect = lower value 0.945 | locus YOR265W, strain rbl2, stronger effect = lower value 1.02 | locus YOR270C, strain vph1, stronger effect = lower value 1.04 | locus YOR290C, strain snf2, stronger effect = lower value 0.982 | locus YPL051W, strain arl3, stronger effect = lower value 1 | locus YPL078C, strain atp4, stronger effect = lower value 1.01 | locus YPL106C, strain sse1, stronger effect = lower value 1.04 | locus YPL240C, strain hsp82, stronger effect = lower value 1.02 | locus YPL256C, strain CLN2, stronger effect = lower value 0.962
